{"source": "PubChem BioAssay (NCATS)", "note": "Inconclusive results are not listed. Activity calls are given as the source filed them. Calls follow the shape of the dose curve; as a rule, active = well fitted curve in the direction sought with a large enough effect; inconclusive = small, poorly fitted or top-dose-only effect, or another doubt; inactive = no such curve, though single readings can be large; an effect the other way counts as inactive or inconclusive.", "data": [{"test_system": "not listed separately", "test": "Primary fluorescence-based thiol-reactive (MSTI) qHTS assay for identification of artifact compounds. (AID 1845221);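 also: thiol-reactive compounds lower the probe fluorescence signal; nearly all actives have a fitted effect of over 65% in size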", "settings": "MSTI thiol-reactivity probe, 1 h; series mostly up to 53.8 µM; activity change, negative = thiol reactive: at the top concentration", "outline": "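In PBS pH 7.4 with 2% DMSO, each compound met 4 uM MSTI for one hour at ambient temperature, shielded from light, before fluorescence detection.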", "values": [{"smiles": "C=C[C@H]1CN2CC[C@H]1C[C@H]2[C@H](O)c1ccnc2ccc(OC)cc12", "activity change, negative = thiol reactive": "54.5% (inactive)"}, {"smiles": "O=C1[C@H](CC[C@H](O)c2ccc(F)cc2)[C@@H](c2ccc(O)cc2)N1c1ccc(F)cc1", "activity change, negative = thiol reactive": "272% (inactive)"}, {"smiles": "CC[C@]12CCCN3CCc4c(n(c5ccccc45)C(=O)C1)[C@@H]32", "activity change, negative = thiol reactive": "102% (inactive)"}, {"smiles": "O=C(CCCN1CC=C(n2c(=O)[nH]c3ccccc32)CC1)c1ccc(F)cc1", "activity change, negative = thiol reactive": "55.2% (inactive)"}]}, {"test_system": "Nanoluciferase (engineered Oplophorus gracilirostris luciferase)", "test": "Primary Nanoluciferase (NLuc) qHTS assay for identification of artifact compounds. (AID 1845222);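 also: 0% = DMSO and -100% = no enzyme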", "settings": "NLuc-conditioned medium, Nano-Glo luminescence, 5 min; series mostly up to 54.1 µM; activity, negative = inhibition: at the top concentration", "outline": "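Diluted conditioned medium from NLuc-expressing S16 cells treated with compounds for 15 min at room temperature, then Nano-Glo substrate added; luminescence read after 5 min. Percent inhibition versus no-enzyme and DMSO controls fitted to 4-parameter Hill equation.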", "values": [{"smiles": "C=C[C@H]1CN2CC[C@H]1C[C@H]2[C@H](O)c1ccnc2ccc(OC)cc12", "activity, negative = inhibition": "-9.23% (inactive)"}, {"smiles": "O=C1[C@H](CC[C@H](O)c2ccc(F)cc2)[C@@H](c2ccc(O)cc2)N1c1ccc(F)cc1", "activity, negative = inhibition": "-11.7% (inactive)"}, {"smiles": "CC[C@]12CCCN3CCc4c(n(c5ccccc45)C(=O)C1)[C@@H]32", "activity, negative = inhibition": "-0.418% (inactive)"}, {"smiles": "O=C(CCCN1CC=C(n2c(=O)[nH]c3ccccc32)CC1)c1ccc(F)cc1", "activity, negative = inhibition": "1.32% (inactive)"}]}, {"test_system": "not listed separately", "test": "Primary redox qHTS assay for identification of artifact compounds. (AID 1845223);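 also: 0% = DMSO and 100% = reference compound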", "settings": "Amplex Red/HRP redox cycling with DTT, fluorescence; series mostly up to 53.8 µM; redox activity (% of DA3003): at the top concentration", "outline": "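Amplex Red (25 uM) and HRP (250 mU/mL) in HBSS, with compounds for 15 min, then 250 uM DTT for 30 min, room temperature, dark. Fluorescence 525/598 nm read; normalized to DMSO and 10 uM DA3003; Hill fit.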", "values": [{"smiles": "C=C[C@H]1CN2CC[C@H]1C[C@H]2[C@H](O)c1ccnc2ccc(OC)cc12", "redox activity (% of DA3003)": "-5.05% (inactive)"}, {"smiles": "O=C1[C@H](CC[C@H](O)c2ccc(F)cc2)[C@@H](c2ccc(O)cc2)N1c1ccc(F)cc1", "redox activity (% of DA3003)": "-7.11% (inactive)"}, {"smiles": "CC[C@]12CCCN3CCc4c(n(c5ccccc45)C(=O)C1)[C@@H]32", "redox activity (% of DA3003)": "-1.78% (inactive)"}, {"smiles": "O=C(CCCN1CC=C(n2c(=O)[nH]c3ccccc32)CC1)c1ccc(F)cc1", "redox activity (% of DA3003)": "13.5% (inactive)"}]}]}
